The results in this text go back to PubChem BioAssay AID504500 (NMMLSC, 2011).

Structures are written as SMILES. Measured potencies and affinities stand elsewhere. Calls of active or inactive are those of the source.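 How the source made its calls: active means compounds whose curve fit is tight, with span above 25% and half-effect concentration below 10 µM; inactive means the rest.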

This experiment deals with Beta-adrenergic receptor kinase 1 (Homo sapiens) (UniProt P25098). Kind of experiment: aptamer displacement from bead-bound GRK2 – biochemical, cherry pick 1, bead flow cytometry, dose response (AID 504500). The conditions noted are these: bead-bound biotinylated GRK2, FAM-aptamer displacement; series mostly up to 33 µM; inhibition of aptamer binding: at the top concentration. A general note: In flow cytometry, cells or beads pass a laser one at a time.
Chain of Beta-adrenergic receptor kinase 1 (Homo sapiens) (P25098 whole entry, looked up): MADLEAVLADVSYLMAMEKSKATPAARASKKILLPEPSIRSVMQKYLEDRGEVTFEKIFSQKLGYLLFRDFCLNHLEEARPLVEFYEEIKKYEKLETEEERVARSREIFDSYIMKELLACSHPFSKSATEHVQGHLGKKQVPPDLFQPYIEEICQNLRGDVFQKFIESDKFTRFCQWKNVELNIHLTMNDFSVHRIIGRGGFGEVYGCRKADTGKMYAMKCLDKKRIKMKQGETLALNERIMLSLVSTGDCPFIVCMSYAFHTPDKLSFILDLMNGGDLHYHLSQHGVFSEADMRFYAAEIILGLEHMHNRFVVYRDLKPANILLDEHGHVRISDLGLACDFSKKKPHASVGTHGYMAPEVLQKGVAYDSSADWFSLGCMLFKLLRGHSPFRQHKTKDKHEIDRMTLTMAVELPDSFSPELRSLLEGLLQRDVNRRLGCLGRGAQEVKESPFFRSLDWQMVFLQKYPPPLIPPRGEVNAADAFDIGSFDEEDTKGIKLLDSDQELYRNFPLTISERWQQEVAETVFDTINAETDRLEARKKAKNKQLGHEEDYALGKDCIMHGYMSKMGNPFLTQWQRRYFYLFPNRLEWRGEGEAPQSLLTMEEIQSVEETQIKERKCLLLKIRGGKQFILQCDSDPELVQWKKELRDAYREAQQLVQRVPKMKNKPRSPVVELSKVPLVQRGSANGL
With `O=C(O)C1C2C=CC(CC2)C1C(=O)O` (stereo unspecified), the “inhibition of aptamer binding” value is -2.57% (inactive).

`Cc1ccc(CCNC(=O)CCS(=O)(=O)c2ccc(Br)cc2)cc1`: the “inhibition of aptamer binding” value was 66% (inactive).

Consider `CC(=O)Nc1ccc(N(C)C)cc1[N+](=O)[O-]`, for which the “inhibition of aptamer binding” value is 7.48% (inactive).

For the compound `COc1ccc(OC)c(N2C(=O)[C@@H]3C(c4ccccc4Cl)=NO[C@@H]3C2=O)c1`, the “inhibition of aptamer binding” value was 76.3% (inactive).

With `C=C(C)C(=O)Nc1cccc(C2=NOC3(C2)C[C@@H](C(N)=O)N(C(=O)C(=C)C)C3)c1` (stereo partly specified), the “inhibition of aptamer binding” value was 60.3% (inactive).

As to `C=C(C)C(=O)Nc1cccc(C2=NOC3(C2)C[C@@H](C(N)=O)N(C(=O)/C=C/C=C/C)C3)c1` (stereo partly specified), the “inhibition of aptamer binding” value was 84.2% (inactive).

With `CNC(=O)c1[nH]cnc1C(=O)Nc1ccc(F)cc1`, the “inhibition of aptamer binding” value was 1.5% (inactive).

`CCc1ccccc1NC(=O)CCS(=O)(=O)c1ccc(Br)cc1`: the “inhibition of aptamer binding” value was 55.8% (inactive).

As to `O=C(O)C1Nc2c(O)cc(Cl)c([N+](=O)[O-])c2C2C=CCC12` (stereo unspecified), the “inhibition of aptamer binding” value is -0.66% (inactive).

Take `Cc1ccc(C(=O)Nc2cccc(C(=O)NCc3ccco3)c2)cc1`: the “inhibition of aptamer binding” value is 2.31% (inactive).

On to `C=C(C)C(=O)Nc1cccc(C2=NOC3(C2)C[C@H](C(N)=O)N(C(=O)CC#N)C3)c1` (stereo partly specified), for which the “inhibition of aptamer binding” value is -8.72% (inactive).

As for `Cc1cc2ccccc2n1CCNC(=O)c1ccccc1`, the “inhibition of aptamer binding” value was -0.61% (inactive).

Turning to `O=C(CCS(=O)(=O)c1ccc(Br)cc1)NCCc1ccc(Cl)cc1`, the “inhibition of aptamer binding” value is 87.3% (inactive).

For `O=C(CCS(=O)(=O)c1ccc(Br)cc1)NCc1cccs1`, the “inhibition of aptamer binding” value is 78.5% (inactive).

`COCCNC(=O)C/C(C)=N/NC(=O)C(=O)NC1CCCCC1`: the “inhibition of aptamer binding” value is 2.44% (inactive).

With `COc1ccc(N2CCN(C(CNS(=O)(=O)c3ccc(C)cc3)c3ccccc3)CC2)cc1` (stereo unspecified), the “inhibition of aptamer binding” value was 3.97% (inactive).

For the compound `C=C(C)C(=O)Nc1cccc(C2=NOC3(C2)C[C@@H](C(N)=O)N(C(=O)/C=C/CC)C3)c1` (stereo partly specified), the “inhibition of aptamer binding” value was 60.9% (inactive).

`COc1ccc(N2CCN(C(CNS(=O)(=O)c3ccccc3)c3ccccc3)CC2)cc1` (stereo unspecified): the “inhibition of aptamer binding” value was 3.82% (inactive).

With `CCN1/C(=C/C(C)=C/c2sc3ccccc3[n+]2CC)Sc2ccccc21`, the “inhibition of aptamer binding” value is 17.1% (inactive).

Regarding `C#CCSc1nc2sc3c(c2c(=O)n1C)CCC3`, the “inhibition of aptamer binding” value is 85.1% (inactive).

As to `CCOC(=O)c1sc(NCc2ccco2)c(-c2nc3ccccc3s2)c1N`, the “inhibition of aptamer binding” value is 8.14% (inactive).

As to `CCN1/C(=C/C=C/c2sc3ccccc3[n+]2CC)Sc2ccccc21`, the “inhibition of aptamer binding” value is -5.22% (inactive).

Turning to `CC(C)C(C(=O)O)N1C(=O)/C(=C/C=C/c2ccco2)SC1=S` (stereo unspecified), the “inhibition of aptamer binding” value was 27.4% (inactive).

Take `O=C(CCS(=O)(=O)c1ccc(Br)cc1)NCCc1ccccc1`: the “inhibition of aptamer binding” value is 76.5% (inactive).

On to `O=C(Nc1cccc(-c2ccc(N3CCOCC3)nn2)c1)c1ccccc1`, for which the “inhibition of aptamer binding” value is -0.34% (inactive).

With `COc1cc(/C=C2\CCc3c2nc2ccccc2c3C(=O)O)cc(OC)c1OC`, the “inhibition of aptamer binding” value is -1.83% (inactive).

Regarding `O=C(CN1CCc2ccccc21)NC(=O)NCc1ccccc1`, the “inhibition of aptamer binding” value was 53.7% (inactive).

On to `CCN1/C(=C/c2ccc3ccc(C)cc3[n+]2CC)Sc2ccccc21`, for which the “inhibition of aptamer binding” value is -3.68% (inactive).

For `COc1ccc2nc(SCC(=O)Nc3ccc4c(c3)OCCO4)[nH]c2c1`, the “inhibition of aptamer binding” value was -0.24% (inactive).

For the compound `CC1CCN(C(=O)c2[nH]cnc2C(=O)Nc2cccc(Cl)c2)CC1`, the “inhibition of aptamer binding” value is -9.82% (inactive).

Consider `O=C(CCS(=O)(=O)c1ccc(Br)s1)N1CCc2ccccc21`, for which the “inhibition of aptamer binding” value is -2.03% (inactive).
